Test results from publication PMC4552634, “A New Set of Chemical Starting Points with Plasmodium falciparum Transmission-Blocking Potential for Antimalarial Drug Discovery” (PLoS ONE, 2015).
The campaign covered roughly 13,000 compounds. About 3,200 (25%) showed an effect of 50% or more. Some of the results follow.

Each compound was assayed on P. falciparum stage V gametocytes. Conditions: 48 h, 5 µM; inhibitor.
Set-up: BacTiter-Glo ATP luminescence viability of purified stage V gametocytes in 384-well plates, per cent inhibition versus DMSO

Compound | % Inhibition [%]
OC(CNc1ccnc(Nc2ccc(Cl)cc2)n1)c1ccccc1C(F)(F)F (stereo not drawn) [TCMDC-136579] | 19.1
O=C(NCc1ccc(Cl)c(Cl)c1)c1cccc(C2CCCN(Cc3ccc4nc[nH]c4c3)C2)c1 (stereo not drawn) [TCMDC-133067] | -29.33
CCOc1ccccc1C1CCN(CCCCNC(=O)c2ccc(NC(=O)c3ccc(Cl)cc3)cc2)CC1 [TCMDC-138369] | -17.64
O=c1cc(NCCCNCc2ccc3c(c2)OC(F)(F)O3)[nH]c2ccccc12 [TCMDC-139426] | -44.23
CCCN(CCC)C(=O)c1cc(C(=O)N[C@@H](Cc2ccccc2)[C@H](O)CNCc2cccc(C(F)(F)F)c2)cc(N2CCCCS2(=O)=O)c1 [TCMDC-138883] | -16.54
COc1ccc(NC(=O)Nc2ccc(-c3ccccc3)cc2)cc1Cn1cnc(N2CCCNCC2)cc1=O [TCMDC-134316] | 22.91
Cc1cc(N)nc2ccc(-c3cccc(CN)c3)cc12 [TCMDC-137784] | 92.85
Cc1ccc(NC(=O)NC2CCN(CCCCCNC(=O)/C=C/c3ccc(Cl)c(Cl)c3)CC2)cc1C [TCMDC-135708] | -56.47
Cc1ccc2c(N/N=C/c3ccccc3[N+](=O)[O-])cc(C)nc2c1 [TCMDC-142071] | 26.69
Cc1cccc2nc(-c3ccc(-c4cccc(CN5CCCCC5)c4)s3)[nH]c12.O=C(O)C(F)(F)F [TCMDC-133911] | -13.55
CCCCCCCCCN1CC[C@@H](CCCc2ccnc3ccc(O)cc23)[C@@H](CC)C1 [TCMDC-131442] | 46.81
COc1ccc2nc(C)cc(NN=Cc3cc(C)ccc3O)c2c1 [TCMDC-124232] | 86.79
Fc1ccc(Nc2ccnc3cc(-c4cccc(CNCCN5CCOCC5)c4)ccc23)c(Cl)c1 [TCMDC-138414] | 41.76
CC1(C)N=C(N)N=C(N)N1OCc1cccc(Cl)c1Cl [TCMDC-131612] | 37.87
CC(C)c1ccc(NC(=S)NN=Cc2ccccn2)cc1 [TCMDC-125520] | 108.1
COCC(=O)N(Cc1ccccc1-c1cccc(CNCc2ccc3c(c2)OCO3)c1)C1CCN(Cc2ccccc2)CC1 [TCMDC-140535] | 7.259
Nc1nc(N)c2c(Cl)c(CNc3cccc(C(=O)O)c3)ccc2n1 [TCMDC-138268] | -3.552
CC(C)c1cc2c(ccc3nc(N)nc(N)c32)o1 [TCMDC-131930] | 25.15
CC[C@H]1CN2CC[C@H]1C[C@H]2[C@H](O)c1cc(-c2ccccc2C)nc2ccc(OC)cc12 [TCMDC-141190] | 15.24
Cn1ccc(C(=O)Nc2ccc3c(c2)CN(Cc2ccc(N4CCCC4)o2)CCC3)n1 [TCMDC-134722] | -3.632
CN1CCCC(CN2CCN(Cc3ccc(-c4ccc(-c5nc6ccccc6[nH]5)cc4)cc3)CC2)C1.O=C(O)C(F)(F)F (centres unmarked) [TCMDC-133903] | 95.28
O=C(NCc1cc2c(cc1Cl)OCO2)c1ccc(CNC2CCN(Cc3ccccc3)CC2)cc1 [TCMDC-140786] | 7.44
Cc1cc(Nc2ccc(Cl)cc2)n2nc(C(F)(F)F)nc2n1 [TCMDC-123826] | -17.3

Compound | % Inhibition [%]
Cc1ccc(NC(=O)c2ccc(CN3CCCN(CC4CCCCC4)CC3)cc2)cc1 [TCMDC-136397] | -64.33
Cc1oc(-c2ccc(Cl)cc2)cc1C(=O)NCCC1CCN(CCCCCNC(=O)/C=C/c2ccc(Cl)c(Cl)c2)CC1 [TCMDC-140009] | 105.7
O=C(/C=C/c1ccc(Cl)c(Cl)c1)NCCCCCN1CCCN(C(=O)Nc2cc(Cl)cc(Cl)c2)CC1 [TCMDC-135760] | -3.132
Cc1ccc(NC(=O)c2cccc(N3CCN(c4ccncc4)CC3)c2)cc1F [TCMDC-135124] | -11.57
CN1CCc2cc(NS(=O)(=O)c3ccc(-c4ccc(Cl)cc4)cc3)c(OCCCN3CCCCC3)cc2CC1 [TCMDC-141754] | 108.9
CC(NCCC1CCC(NC(=O)N[C@H](C)C(O)(c2ccccc2)c2ccccc2)CC1)c1cccc2ccccc12 (some centres unmarked) [TCMDC-136378] | 64.1
COc1ccc(-c2nc3cccnc3n2CC(=O)Nc2c(C)cc(C)cc2C)c(OC)c1 [TCMDC-135284] | 61.51
Cc1ccc(C(C)C)c(Oc2ccc3nc(N)nc(N)c3c2)c1 [TCMDC-135559] | -10.97
Cc1ccc(NC(=O)N2CCN(CCCCCNC(=O)/C=C/c3ccc(Cl)c(Cl)c3)CC2)cc1C [TCMDC-135732] | -3.92
O=C(Cn1cnc2c(nnn2Cc2ccccc2F)c1=O)Nc1ccc2c(c1)OCCO2 [TCMDC-124462] | -30.94
Cc1cccc(CNc2nc(C)cc(NCCC(=O)Nc3ccccc3)n2)c1 [TCMDC-134885] | 25.97
CN(CCCNC(=S)NC12CC3CC(CC(C3)C1)C2)CCCNc1ccnc2cc(Cl)ccc12 [TCMDC-137885] | 114.9
Cc1ccc(O)c(-c2cc(C(=O)Nc3ccc(S(=O)(=O)N4CCCC(C)C4)cc3)[nH]n2)c1 (centres unmarked) [TCMDC-125202] | -32.7
Cn1nccc1C(=O)NCCNCc1cccc(-c2csc(-c3nc4ccccc4[nH]3)c2)c1 [TCMDC-133002] | -62.03
CCc1c[nH]c2c(N3CCCS3(=O)=O)cc(C(=O)N[C@@H](Cc3ccccc3)[C@H](O)CNC3CCCCC3)cc12 [TCMDC-135169] | 49.22
O=C(NC1CCC(CN2CCC(c3c[nH]c4ccccc34)CC2)CC1)c1cc(-c2ccccc2)c(C(F)(F)F)s1 (centres unmarked) [TCMDC-140356] | 23.32
CCOCn1c(-c2ccccc2)cc2c3c(N)nc(N)nc3ccc21 [TCMDC-137979] | 108.5
Cc1cc(C)c(C)c(OCCCON2C(N)=NC(N)=NC2(C)C)c1C [TCMDC-131791] | -4.975
COc1ccc(C(=O)N2CCC(CN3CCOC(c4ccccc4)(c4ccccc4)C3)CC2)cc1 [TCMDC-136347] | 57.99
Cc1nc2nc(N)nc(N)c2c(C)c1Cc1ccc(Cl)cc1 [TCMDC-137659] | 18.29
Cc1cccc2nc(-c3cccc(-c4cccc(CNCCc5ccncc5)c4)c3)[nH]c12.O=C(O)C(F)(F)F [TCMDC-132844] | 3.347
Cc1nc(Cl)c2c(-c3ccccc3)csc2n1 [TCMDC-125437] | -3.595
O=C(NC1CCN(Cc2ccccc2)CC1)c1cc(-c2cccnc2)nc2ccc(Cl)cc12 [TCMDC-125223] | -0.2191

Compound | % Inhibition [%]
NC(N)=Nc1nc(-c2ccc(NCc3ccc(CNc4cccc(-c5csc(N=C(N)N)n5)c4)cc3)cc2)cs1 [TCMDC-140699] | 83.03
COc1ccc2ncc(F)c([C@@H](O)CN3CCC(NCc4cc(C#N)c5c(c4)CCO5)CC3)c2n1 [TCMDC-136078] | 86.13
Nc1ncc(-c2ccccc2)cc1-c1nc2cc(Cl)c(F)cc2[nH]1 [TCMDC-138783] | -16.12
Oc1ccc2[nH]cc(C3CCN(CCC(c4ccccc4)c4ccccc4)CC3)c2c1 [TCMDC-139017] | -54.72
COc1cc(Cc2cnc(N)nc2N)cc(OCCCCC2SC(=O)NC2=O)c1OC (centres unmarked) [TCMDC-137185] | -7.728
N#Cc1ccc(N(CC(=O)NCCc2ccccc2)CC2CC2)c2ccccc12 [TCMDC-135574] | -1.825
O=C(C=Cc1ccc(Cl)c(Cl)c1)NCCCCCN1CCC(c2[nH]nc3ccccc23)CC1 [TCMDC-139402] | -6.391
NCC1CCCN1Cc1ccc(-c2ccc(-c3nc4cc(C(F)(F)F)ccc4[nH]3)s2)cc1.O=C(O)C(F)(F)F (centres unmarked) [TCMDC-133000] | 16.97
CN(C)CCCOc1ccc(CNCC(C)(C)c2nc(-c3ccc(Cl)c(O)c3)c(-c3ccncc3)[nH]2)cc1 [TCMDC-140650] | 71.95
Cc1ccccc1NC1=NC(=S)N(c2cccc(C(F)(F)F)c2)C12CCC(C(C)(C)C)CC2 (stereo not drawn) [TCMDC-125677] | 20.36
Cc1ccc(CN2CCN(Cc3cccc(NC(=O)c4ccc5ccccc5c4)c3)CC2)cc1C [TCMDC-141887] | -29.11
O=S(=O)(NCCN1CCCC1)c1ccc(-c2cccc(CNC3Cc4ccccc4C3)c2)cc1F [TCMDC-132221] | 86.87
COc1ccc2ncc(C#N)c(CCN3CCC(NCc4ccc5c(c4)NC(=O)CO5)CC3)c2c1 [TCMDC-135645] | -0.6152
O=C(C=Cc1ccc(Cl)c(Cl)c1)NCCCCCN1CCC(CCCNS(=O)(=O)c2cccc(C(F)(F)F)c2)CC1 [TCMDC-139591] | 107.6
CS(=O)(=O)CCNCc1ccc(-c2ccc3c(Nc4ccc(Oc5ccccn5)cc4)ccnc3c2)o1 [TCMDC-138444] | 5.347
COc1ccc(CN2CCCC(C(=O)c3ccc(C(F)(F)F)cc3)C2)c(O)c1 (stereo not drawn) [TCMDC-124631] | 43.69
O=C(Nc1cccc(-c2ccc(-c3nc4ccc(F)cc4[nH]3)cc2)c1)c1cccnc1 [TCMDC-136923] | 8.252
CCC(CC)n1cc2c(ccc3nc(N)nc(N)c32)n1 [TCMDC-138019] | -28.37
Cc1ccc(C)c(-n2c(SCC(=O)Nc3ccc(C(N)=O)cc3)nnc2-c2cccc(Cl)c2)c1 [TCMDC-124332] | 36.9
COC(=O)c1ccc(-c2ccc(-c3cccnc3)cc2C)cc1 [TCMDC-139074] | 95.09
Cc1cc(C)cc(Oc2c(C(F)(F)F)oc3c(CN4CC(C)OC(C)C4)c(O)ccc3c2=O)c1 (stereo not drawn) [TCMDC-125695] | -2.168
CCc1nc2c(cnn2CC)c(NC2CCOCC2)c1CNC(=O)N1CCOCC1 [TCMDC-136620] | 94.41
